Pf growth 96h: Primary qHTS for delayed death inhibitors of the malarial parasite plastid, 96 hour incubation. P. falciparum luciferase reporter growth, 96 h. Potency, µM (doses to about 28.7 µM), for inactives: at the top dose activity change, negative = inhibition, actives largely listed as inhibitors. 320,000 tested, 6.9% active. AID 504834, 2011; also: potency is read from the fitted curve at half-maximal effect; % is scaled to controls: 0 for no effect and ±100 for the full control effect
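Two parasite generations (96 h, 37 C, 5% CO2) of compound exposure in infected erythrocytes (0.05% parasitemia, 2% hematocrit). Luciferase-reporter P. falciparum; decreased luminescence indicates inhibited growth, aimed at apicoplast-acting delayed death.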
SARS PLP yeast: qHTS of Yeast-based Assay for SARS-CoV PLP; S. cerevisiae expressing SARS-CoV PLpro, growth rescue; Potency, µM (doses to about 32.9 µM), for inactives: top-dose activity, positive = growth rescue, hits mostly activators; 330,000 tested, 0.19% active; AID 485353, 2010; calls by dose curve; also: potency is read from the fitted curve at half-maximal effect; 0% is about no effect; nearly all actives have a fitted effect of over 55% in size
CHX counter: Cycloheximide Counterscreen for Small Molecule Inhibitors of Shiga Toxin | cell reporter, cycloheximide protein synthesis inhibition counterscreen | max response, % | 300,000 tested, 12% active; in the data active = max response mostly above about 13%, no sharp cut-off; inactive = mostly below about 14%; also: read at 38.3 µM for the half of the compounds with a filed dose; 0% is about no effect
Shiga toxin inh: A qHTS for Small Molecule Inhibitors of Shiga Toxin | Vero cells, Shiga toxin protein synthesis inhibition reporter | inhibition, % at 38.7 µM | 290,000 tested, 9.2% active | AID 2315, 2010; in the data active = inhibition mostly above about 28%, no sharp cut-off; inactive = mostly below about 43%; also: 0% is about no effect
NS1 function inh: qHTS Assay for Inhibitors of Influenza NS1 Protein Function; Potency, µM (series often up to 46.1 µM), for the others: top-dose activity, positive = more growth; 270,000 tested, 0.4% active; calls by dose curve; also: potency is read from the fitted curve at half-maximal effect; actives are rising curves; nearly all actives have a fitted effect of over 50% in size
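Compounds were scored for reversing the slow growth caused by influenza A NS1 in S. cerevisiae, measured by optical density at 600 nm. Assay medium contained 2% galactose at pH 6.0; NS1-free yeast of the same strain were the positive control.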
Pf growth 48h: Primary qHTS for delayed death inhibitors of the malarial parasite plastid, 48 hour incubation; Potency, µM (series often up to 28.7 µM), without a hit: at the top dose activity change, negative = inhibition, hits mostly inhibitors; 310,000 tested, 5.9% active; P. falciparum luciferase growth in erythrocytes, 48 h; also: potency is read from the fitted curve at half-maximal effect; % is scaled to controls: 0 for no effect and ±100 for the full control effect
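A one-generation exposure of luciferase-tagged malaria parasites in RPMI 1640/Albumax erythrocyte culture, 37 C and 5% CO2. Inhibition is inferred from decreased luminescence after adding detection reagent.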
* hit, by the source's call; i = inactive; ? = inconclusive; . = no result shown; [ ] = another dose, or the depositor's remark. This is a sample that favours compounds with a hit; in the whole collection about 21% have one here. Unless noted, calls follow the shape of the dose curve; as a rule, active = well fitted inhibition curve with a large enough effect; inconclusive = small, poorly fitted or top-dose-only effect, or another doubt; inactive = no such curve, though single readings can be large or run the other way.

SMILES	Pf growth 96h	SARS PLP yeast	CHX counter	Shiga toxin inh	NS1 function inh	Pf growth 48h
CC1(C)C(=O)CC[C@@]2(C)[C@H]1CC[C@@]1(C)CC3=C(CC[C@@H]12)[C@@]1(C)CCC(=O)C(C)(C)[C@@H]1CC3	?	1%	.	.	.	12µM*
COc1cccc(-c2csc(N3CCN(C(=S)Nc4ccccc4)CC3)n2)c1	?	1%	1	-4	22%	?
O=C1c2cccc(OCC(=O)N3CCCc4ccccc43)c2CCN1Cc1ccc(F)cc1	10µM*	-11%	2	20	14%	?
C=CCSc1nc(C)c(CC(=O)OCCCC)c(=O)[nH]1	.	-4%	-6	-12	-2%	22%
N=C1CCC(=N)c2c1c(O)c1ccccc1c2O	?	-4%	13*	4	-31%	?
O=C(O)CCNC(=O)C12CC3CC(CC(C3)C1)C2	114%	2%	8	-5	.	24%
C=CCn1cccc(C(=O)Nc2cc(OC)ccc2OC)c1=O	?	-4%	16	18	.	?
COC(=O)C1CCN(C(=O)c2cc3ccccc3oc2=O)CC1	103%	3%	33*	48*	-4%	.
CCC(C)n1ncn(-c2ccc(N3CCN(c4ccc(OCC5COC(Cn6cncn6)(c6ccc(Cl)cc6Cl)O5)cc4)CC3)cc2)c1=O (stereo not drawn)	-12%	-19%	0	-2	0%	3.4µM*
O=C(Nc1nc2c(ccc3ccccc32)s1)c1cc([N+](=O)[O-])ccc1N1CCOCC1	?	2%	45*	73*	5%	?
CC(=O)Nc1nonc1NC(=O)c1ccc(C(C)(C)C)cc1	132%	-4%	20*	58*	0%	?
Cc1noc(NS(=O)(=O)c2ccc(NC(=O)C(C)(C)C)cc2)c1C	?	1%	10	-6	-4%	16%
CC1CCCCC1NC(=O)/C=C/c1nc2ccccc2s1 (stereo not drawn)	?	-4%	30*	76	-20%	4%
CCOC(=O)NC(=O)/C(C#N)=N/Nc1ccc(F)cc1	0%	-2%	4	12	1%	.
CC(C(=O)N1CCCc2ccccc21)N1CCN(S(=O)(=O)c2ccccc2F)CC1 (stereo not drawn)	?	2%	-2	43	-10%	?
COc1cc(Br)c(CC(=O)NNC(=O)c2ccc(F)cc2)cc1OC	.	2%	.	.	.	.
O=C(Oc1ccc2ccccc2c1Br)N1CCCCCC1	i	-13%	36*	117*	-76%	1%
CSCC(=O)N1CCc2ccc(NC(=O)c3ccccc3Cl)cc2C1	?	-2%	28*	.	-11%	-8%
Cc1cc2nnn(-c3nnc(-c4ccccc4)c4ccccc34)c2cc1C	8.3µM*	2%	2	-20	14%	?
COc1ccc(C(=O)Nc2cc(C)c(NC(=O)c3ccccn3)cn2)cc1	-40%	-4%	40*	48*	-11%	61%
COC(=O)c1ccc(CNC(=O)Cn2cnc3c(OCc4ccccc4)ncnc32)cc1	.	1%	.	.	.	.
C/C(=N\NC(=O)c1c(Cl)cnn1C)c1ccc(NC(=O)c2ccncc2)cc1	-27%	15%	16*	16	16%	-13%
CC(c1ccco1)N(C(=O)c1ccc(C(F)(F)F)cc1)c1ccccn1 (stereo not drawn)	27%	0%	18	23	.	-1%
O=C1CS/C(=N/N=C2CCCC2)N1	3.3µM*	2%	-6	7	.	-14%
C/C(CC(=O)Nc1ccc(N(C)C)cc1)=N\NC(=O)c1ccc([N+](=O)[O-])cc1Cl	6%	-3%	18	27	9%	-3%
SMILES	Pf growth 96h	SARS PLP yeast	CHX counter	Shiga toxin inh	NS1 function inh	Pf growth 48h
O=C(NN=C1C2CC3CC1CC(Cl)(C3)C2)c1ccccn1	?	-1%	14*	43	.	223%
Cc1ccccc1CN1CCNC1=O	25%	3%	4	15	?	9.3µM*
COc1ccc(C2=NS(=O)(=O)N(C)C(C(=O)NCc3ccc4c(c3)OCO4)=C2)cc1OC	8%	-5%	1	-3	5%	-29%
O=C(CSc1nc(-c2ccc(F)cc2)cs1)NCC1CCCO1 (stereo not drawn)	.	5%	.	.	.	.
CC(C)CCN1CC(C(=O)NCCC2=CCCCC2)CC1=O (stereo not drawn)	-3%	-4%	21*	66*	-6%	-14%
CC1CCC/C(=N\NC(=O)Nc2ccccc2)C1 (stereo not drawn)	?	-2%	27*	53*	6%	-22%
CC[C@@H](C)C(N)c1cn([C@@H](CCC(=O)O)C(=O)N2CCNCC2)nn1 (stereo partly drawn)	7%	1%	-3	-3	4%	10%
CCCN1CCC(=O)N(C(CSc2ccc(OC)cc2)c2ccccc2)CC1 (stereo not drawn)	.	.	42*	156*	.	.
Cc1ccc(NC=C(S(=O)(=O)c2ccccc2)S(=O)(=O)c2ccccc2)cc1	-29%	-17%	7	10	3%	?
FC(F)(F)c1ccccc1NC(=S)Nc1ccccc1	1.5µM*	-3%	-2	-6	0%	7%
CC(C)(C)C(=O)NC(=S)NNC(=O)C(c1ccccc1)c1ccccc1	?	-2%	3	-4	-37%	13µM*
CN(CCOc1ccccc1)C(=O)c1cc(S(=O)(=O)N2CCCCC2)ccc1Cl	?	0%	.	.	.	2%
CCNC(=S)NNC(=O)C(c1ccccc1)c1ccccc1	-33%	10%	-1	-21	7%	-10%
CCc1ccc(NC(=O)C(C)Sc2ccc(S(=O)(=O)N3CCN(C)CC3)cn2)cc1 (stereo not drawn)	-8%	12%	.	.	.	?
Cc1c(C(=O)N2CCC(C)CC2)sc2ncn(CC(=O)N3CCC(C)CC3)c(=O)c12	-3%	-4%	8	17	1%	-12%
CCOC(=O)Cn1c(=O)oc2cc(S(=O)(=O)N3CCCc4ccccc43)ccc21	-10%	0%	-5	-16	10%	.
O=C(NC1CC1)c1ccc2c(Cl)c3c(nc2c1)CCCC3	-42%	-6%	23*	68*	.	23%
CCc1ccc(CN(C)C(=O)c2cc(COc3cc(C)c(Cl)c(C)c3)on2)nc1	145%	-9%	-7	20	-60%	-13%
COc1ccc(C2CC(c3ccc(Br)cc3)=NN2C(=O)CSC2=NN3CCCC(=O)N=C3S2)cc1 (stereo not drawn)	1%	-3%	-5	-7	0%	?
Cc1noc(-c2ccc(C(F)(F)F)cc2)c1NC(=O)Nc1ccc(Cl)cc1	2.6µM*	-5%	-1	16	-34%	2.6µM*
CCOc1ccc(N2C(=O)c3cccnc3C2Nc2ccc(C)cc2)cc1 (stereo not drawn)	1.7µM*	6%	12	-11	4%	9.3µM*
Cc1cccc(N(C(=O)c2snc(C(N)=O)c2N)C(C(=O)NC2CCCC2)c2ccc(C)o2)c1 (stereo not drawn)	28%	0%	6	34	13%	8.3µM*

Assay outcomes from PubChem.
